Measurements published in ChEMBL document CHEMBL1961873, “Compounds: GSK PKIS; Assays: Nanosyn kinase panel” (2012).

Experiments:
[1] = target: Mitogen-activated protein kinase kinase kinase kinase 4 (Homo sapiens) (UniProt O95819); conditions: at 1 µM;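 note: reported figure is an averaged inhibition value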
[2] = target: Dual specificity mitogen-activated protein kinase kinase 1 (Homo sapiens) (UniProt Q02750); conditions: at 0.1 µM
[3] = target: Dual specificity mitogen-activated protein kinase kinase 1 (Homo sapiens) (UniProt Q02750); conditions: at 1 µM
[4] = target: Misshapen-like kinase 1 (Homo sapiens) (UniProt Q8N4C8); conditions: at 0.1 µM
[5] = target: Misshapen-like kinase 1 (Homo sapiens) (UniProt Q8N4C8); conditions: at 1 µM
[6] = target: T1, Serine/threonine-protein kinase 4 (Homo sapiens) (UniProt Q13043); conditions: at 0.1 µM
T1 sequence (whole entry): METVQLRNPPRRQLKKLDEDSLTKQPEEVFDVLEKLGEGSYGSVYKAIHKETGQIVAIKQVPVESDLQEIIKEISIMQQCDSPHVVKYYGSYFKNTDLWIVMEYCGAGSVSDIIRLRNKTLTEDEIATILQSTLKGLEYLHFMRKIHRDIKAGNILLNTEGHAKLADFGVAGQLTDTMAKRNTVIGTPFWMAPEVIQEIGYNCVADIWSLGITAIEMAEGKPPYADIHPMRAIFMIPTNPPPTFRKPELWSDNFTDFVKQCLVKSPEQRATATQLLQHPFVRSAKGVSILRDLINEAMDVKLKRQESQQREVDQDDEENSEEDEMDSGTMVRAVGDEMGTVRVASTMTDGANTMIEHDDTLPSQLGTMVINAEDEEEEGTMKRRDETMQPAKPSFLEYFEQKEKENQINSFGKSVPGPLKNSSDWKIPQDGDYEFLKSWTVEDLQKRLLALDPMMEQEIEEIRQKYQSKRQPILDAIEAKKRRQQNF

[7] = target: T1, Serine/threonine-protein kinase 4 (Homo sapiens); conditions: at 1 µM
[8] = target: T2, Serine/threonine-protein kinase 3 (Homo sapiens) (UniProt Q13188); conditions: at 0.1 µM
T2 sequence (whole entry): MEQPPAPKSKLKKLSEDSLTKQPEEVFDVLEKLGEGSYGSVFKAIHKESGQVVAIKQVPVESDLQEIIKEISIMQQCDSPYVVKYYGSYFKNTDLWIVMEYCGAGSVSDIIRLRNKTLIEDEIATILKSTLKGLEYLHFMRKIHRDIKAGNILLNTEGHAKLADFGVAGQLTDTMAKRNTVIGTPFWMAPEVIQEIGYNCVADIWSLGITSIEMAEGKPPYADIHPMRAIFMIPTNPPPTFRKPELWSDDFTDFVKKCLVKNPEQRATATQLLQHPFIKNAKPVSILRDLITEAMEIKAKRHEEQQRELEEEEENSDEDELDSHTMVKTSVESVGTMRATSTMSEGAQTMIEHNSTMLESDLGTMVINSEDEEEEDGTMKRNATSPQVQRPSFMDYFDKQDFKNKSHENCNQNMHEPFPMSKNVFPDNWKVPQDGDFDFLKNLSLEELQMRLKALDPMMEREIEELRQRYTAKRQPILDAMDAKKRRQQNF

[9] = target: T2, Serine/threonine-protein kinase 3 (Homo sapiens); conditions: at 1 µM
[10] = target: Serine/threonine-protein kinase 26 (Homo sapiens) (UniProt Q9P289); conditions: at 0.1 µM
[11] = target: Serine/threonine-protein kinase 26 (Homo sapiens) (UniProt Q9P289); conditions: at 1 µM
[12] = target: Serine/threonine-protein kinase PAK 1 (Homo sapiens) (UniProt Q13153); conditions: at 0.1 µM
[13] = target: Serine/threonine-protein kinase PAK 1 (Homo sapiens) (UniProt Q13153); conditions: at 1 µM
[14] = target: Serine/threonine-protein kinase PAK 2 (Homo sapiens) (UniProt Q13177); conditions: at 0.1 µM
[15] = target: Serine/threonine-protein kinase PAK 2 (Homo sapiens) (UniProt Q13177); conditions: at 1 µM
[16] = target: Serine/threonine-protein kinase PAK 3 (Homo sapiens) (UniProt O75914); conditions: at 0.1 µM
[17] = target: Serine/threonine-protein kinase PAK 3 (Homo sapiens) (UniProt O75914); conditions: at 1 µM
[18] = target: Serine/threonine-protein kinase PAK 5 (Homo sapiens) (UniProt Q9P286); conditions: at 0.1 µM
[19] = target: Serine/threonine-protein kinase PAK 5 (Homo sapiens) (UniProt Q9P286); conditions: at 1 µM
[20] = target: Serine/threonine-protein kinase PAK 6 (Homo sapiens) (UniProt Q9NQU5); conditions: at 0.1 µM;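 note: mean PAK6 inhibition reported from the GSK PKIS screen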
Sequence of Serine/threonine-protein kinase PAK 6 (Homo sapiens) (Q9NQU5 whole entry, looked up): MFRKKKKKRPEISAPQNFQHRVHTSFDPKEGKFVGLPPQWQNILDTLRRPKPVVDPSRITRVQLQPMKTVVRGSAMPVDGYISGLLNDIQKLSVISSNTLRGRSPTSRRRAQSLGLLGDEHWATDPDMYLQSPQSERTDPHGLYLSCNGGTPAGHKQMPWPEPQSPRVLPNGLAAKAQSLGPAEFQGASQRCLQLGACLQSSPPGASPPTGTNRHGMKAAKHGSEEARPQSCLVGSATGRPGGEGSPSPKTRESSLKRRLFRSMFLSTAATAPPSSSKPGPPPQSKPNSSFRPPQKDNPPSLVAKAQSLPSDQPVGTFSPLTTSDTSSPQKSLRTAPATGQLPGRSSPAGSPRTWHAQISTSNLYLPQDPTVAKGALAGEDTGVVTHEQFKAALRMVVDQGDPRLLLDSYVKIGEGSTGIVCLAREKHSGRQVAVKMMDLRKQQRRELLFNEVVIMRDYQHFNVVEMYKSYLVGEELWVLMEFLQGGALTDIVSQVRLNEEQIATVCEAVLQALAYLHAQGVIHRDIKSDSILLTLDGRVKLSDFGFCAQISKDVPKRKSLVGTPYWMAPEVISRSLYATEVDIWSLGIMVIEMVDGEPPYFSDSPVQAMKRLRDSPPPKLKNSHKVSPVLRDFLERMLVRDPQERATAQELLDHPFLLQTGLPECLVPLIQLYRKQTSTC

Sequence of Mitogen-activated protein kinase kinase kinase kinase 4 (Homo sapiens) (O95819 2-1239 limits assumed): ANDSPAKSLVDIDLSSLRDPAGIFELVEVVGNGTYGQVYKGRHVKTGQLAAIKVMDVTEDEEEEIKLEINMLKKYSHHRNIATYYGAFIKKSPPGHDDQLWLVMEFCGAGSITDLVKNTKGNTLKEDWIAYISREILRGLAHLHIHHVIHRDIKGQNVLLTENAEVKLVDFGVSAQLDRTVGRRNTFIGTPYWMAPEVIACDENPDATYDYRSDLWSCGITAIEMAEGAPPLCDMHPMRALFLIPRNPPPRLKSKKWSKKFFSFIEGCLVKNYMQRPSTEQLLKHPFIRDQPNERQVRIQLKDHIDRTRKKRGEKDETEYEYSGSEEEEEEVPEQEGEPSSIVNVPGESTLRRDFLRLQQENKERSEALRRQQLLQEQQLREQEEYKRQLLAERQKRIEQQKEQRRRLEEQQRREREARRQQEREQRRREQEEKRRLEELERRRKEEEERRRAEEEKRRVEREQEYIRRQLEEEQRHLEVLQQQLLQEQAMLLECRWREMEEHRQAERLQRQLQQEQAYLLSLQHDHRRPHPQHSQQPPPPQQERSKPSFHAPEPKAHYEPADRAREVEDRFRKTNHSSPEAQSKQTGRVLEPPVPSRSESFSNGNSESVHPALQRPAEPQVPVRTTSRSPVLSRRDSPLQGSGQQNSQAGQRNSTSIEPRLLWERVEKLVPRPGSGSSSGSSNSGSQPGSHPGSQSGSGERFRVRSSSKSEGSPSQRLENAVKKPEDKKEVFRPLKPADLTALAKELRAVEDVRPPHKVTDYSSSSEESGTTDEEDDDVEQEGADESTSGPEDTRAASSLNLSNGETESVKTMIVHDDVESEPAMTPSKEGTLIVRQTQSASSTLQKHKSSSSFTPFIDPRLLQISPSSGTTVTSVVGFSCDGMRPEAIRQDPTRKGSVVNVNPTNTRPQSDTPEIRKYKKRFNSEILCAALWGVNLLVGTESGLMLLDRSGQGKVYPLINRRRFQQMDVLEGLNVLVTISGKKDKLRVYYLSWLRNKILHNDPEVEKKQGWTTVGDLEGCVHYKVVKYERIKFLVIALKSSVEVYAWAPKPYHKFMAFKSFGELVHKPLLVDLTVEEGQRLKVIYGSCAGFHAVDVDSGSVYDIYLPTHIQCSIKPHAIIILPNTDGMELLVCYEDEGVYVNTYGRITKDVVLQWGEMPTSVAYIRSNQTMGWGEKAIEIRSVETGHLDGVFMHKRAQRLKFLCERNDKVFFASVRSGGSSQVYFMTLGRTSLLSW
Sequence of Serine/threonine-protein kinase 26 (Homo sapiens) (Q9P289 2-416 limits assumed): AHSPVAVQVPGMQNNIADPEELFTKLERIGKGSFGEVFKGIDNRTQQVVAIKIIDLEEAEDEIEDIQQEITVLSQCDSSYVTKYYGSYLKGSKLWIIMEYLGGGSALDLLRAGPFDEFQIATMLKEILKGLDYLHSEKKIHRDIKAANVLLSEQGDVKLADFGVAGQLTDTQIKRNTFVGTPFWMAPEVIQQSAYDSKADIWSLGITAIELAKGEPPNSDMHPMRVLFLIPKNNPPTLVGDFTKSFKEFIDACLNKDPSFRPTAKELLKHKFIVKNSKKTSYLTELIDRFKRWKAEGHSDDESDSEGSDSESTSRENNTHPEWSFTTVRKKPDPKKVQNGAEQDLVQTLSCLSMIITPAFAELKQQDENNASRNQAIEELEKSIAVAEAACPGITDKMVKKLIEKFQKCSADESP
Sequence of Misshapen-like kinase 1 (Homo sapiens) (Q8N4C8 whole entry, looked up): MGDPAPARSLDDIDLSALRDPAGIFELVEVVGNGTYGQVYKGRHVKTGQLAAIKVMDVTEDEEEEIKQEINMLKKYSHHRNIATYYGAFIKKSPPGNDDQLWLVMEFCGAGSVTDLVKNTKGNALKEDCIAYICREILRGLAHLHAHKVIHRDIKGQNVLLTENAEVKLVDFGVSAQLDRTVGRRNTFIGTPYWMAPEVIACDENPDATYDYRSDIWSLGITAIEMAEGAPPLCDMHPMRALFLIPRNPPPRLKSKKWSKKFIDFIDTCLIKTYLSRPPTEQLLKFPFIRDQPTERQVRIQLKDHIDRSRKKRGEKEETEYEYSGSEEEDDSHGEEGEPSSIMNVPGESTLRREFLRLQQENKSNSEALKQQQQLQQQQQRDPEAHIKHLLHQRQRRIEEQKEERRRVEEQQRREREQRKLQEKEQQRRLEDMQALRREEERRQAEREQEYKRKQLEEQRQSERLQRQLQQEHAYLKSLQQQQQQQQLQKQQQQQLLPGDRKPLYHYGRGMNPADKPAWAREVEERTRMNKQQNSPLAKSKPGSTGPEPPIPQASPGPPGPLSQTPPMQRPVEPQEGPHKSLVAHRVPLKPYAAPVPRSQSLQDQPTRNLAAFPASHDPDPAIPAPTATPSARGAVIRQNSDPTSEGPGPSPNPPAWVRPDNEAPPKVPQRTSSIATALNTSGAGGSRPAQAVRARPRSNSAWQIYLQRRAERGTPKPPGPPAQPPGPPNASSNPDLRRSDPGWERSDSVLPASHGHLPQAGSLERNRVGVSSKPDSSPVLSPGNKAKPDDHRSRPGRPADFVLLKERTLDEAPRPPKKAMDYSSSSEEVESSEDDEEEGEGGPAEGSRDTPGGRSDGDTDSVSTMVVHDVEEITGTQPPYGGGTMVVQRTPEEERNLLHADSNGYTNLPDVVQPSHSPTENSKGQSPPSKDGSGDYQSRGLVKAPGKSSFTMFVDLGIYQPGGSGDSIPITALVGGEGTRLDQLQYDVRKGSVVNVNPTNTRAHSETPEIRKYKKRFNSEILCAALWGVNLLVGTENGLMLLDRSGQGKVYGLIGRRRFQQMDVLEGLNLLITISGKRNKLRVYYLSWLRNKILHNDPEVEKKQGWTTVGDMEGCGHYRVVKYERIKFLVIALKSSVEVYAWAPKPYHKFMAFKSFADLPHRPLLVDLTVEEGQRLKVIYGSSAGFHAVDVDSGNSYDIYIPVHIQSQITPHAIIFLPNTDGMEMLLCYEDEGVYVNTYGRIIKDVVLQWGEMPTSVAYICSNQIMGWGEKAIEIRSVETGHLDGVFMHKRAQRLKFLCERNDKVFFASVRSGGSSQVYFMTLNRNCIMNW
Sequence of Serine/threonine-protein kinase PAK 5 (Homo sapiens) (Q9P286 whole entry, looked up): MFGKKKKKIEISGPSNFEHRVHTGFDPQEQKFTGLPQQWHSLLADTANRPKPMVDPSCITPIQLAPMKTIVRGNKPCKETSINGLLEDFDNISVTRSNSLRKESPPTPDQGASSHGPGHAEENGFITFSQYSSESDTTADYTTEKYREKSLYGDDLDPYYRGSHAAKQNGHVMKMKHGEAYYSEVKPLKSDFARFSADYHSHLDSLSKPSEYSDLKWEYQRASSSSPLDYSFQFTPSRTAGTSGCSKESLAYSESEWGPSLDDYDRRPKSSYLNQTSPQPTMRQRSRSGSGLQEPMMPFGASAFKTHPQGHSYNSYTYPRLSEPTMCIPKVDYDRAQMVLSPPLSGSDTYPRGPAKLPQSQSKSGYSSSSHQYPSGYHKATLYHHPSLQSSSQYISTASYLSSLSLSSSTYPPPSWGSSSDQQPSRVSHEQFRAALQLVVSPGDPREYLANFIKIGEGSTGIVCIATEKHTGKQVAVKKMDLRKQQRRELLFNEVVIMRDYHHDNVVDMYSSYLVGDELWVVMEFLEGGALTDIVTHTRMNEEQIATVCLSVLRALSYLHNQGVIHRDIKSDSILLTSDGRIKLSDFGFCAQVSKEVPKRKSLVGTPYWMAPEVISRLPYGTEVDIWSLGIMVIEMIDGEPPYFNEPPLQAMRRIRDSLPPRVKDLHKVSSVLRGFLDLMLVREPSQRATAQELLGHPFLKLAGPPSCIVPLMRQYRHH
Sequence of Serine/threonine-protein kinase PAK 1 (Homo sapiens) (Q13153 whole entry): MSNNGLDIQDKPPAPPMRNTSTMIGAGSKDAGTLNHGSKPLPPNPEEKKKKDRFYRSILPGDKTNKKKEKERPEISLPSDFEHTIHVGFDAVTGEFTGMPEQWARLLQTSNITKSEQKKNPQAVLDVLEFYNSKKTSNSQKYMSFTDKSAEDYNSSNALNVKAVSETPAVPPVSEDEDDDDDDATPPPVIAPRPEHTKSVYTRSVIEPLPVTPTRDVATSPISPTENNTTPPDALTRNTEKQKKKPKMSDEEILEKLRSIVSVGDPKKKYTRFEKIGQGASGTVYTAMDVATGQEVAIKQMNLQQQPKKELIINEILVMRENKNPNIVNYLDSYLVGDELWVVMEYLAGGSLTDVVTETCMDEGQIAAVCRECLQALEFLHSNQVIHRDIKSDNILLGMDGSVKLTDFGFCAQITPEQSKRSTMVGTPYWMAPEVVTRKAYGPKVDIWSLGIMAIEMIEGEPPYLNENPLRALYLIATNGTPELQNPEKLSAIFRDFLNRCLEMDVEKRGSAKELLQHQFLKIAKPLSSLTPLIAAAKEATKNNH

Structure (SMILES)	inhibition [1]	inhibition [2]	inhibition [3]	inhibition [4]	inhibition [5]	inhibition [6]	inhibition [7]	inhibition [8]	inhibition [9]	inhibition [10]	inhibition [11]	inhibition [12]	inhibition [13]	inhibition [14]	inhibition [15]	inhibition [16]	inhibition [17]	inhibition [18]	inhibition [19]	inhibition [20]
C/C(Nc1ccc(S(N)(=O)=O)cc1)=C1/C(=O)Nc2ccccc21	88.3%	-1.13%	0.96%	34.1%	85.3%	10.2%	55.3%	3.63%	42.3%	-1.9%	15.6%	-3.4%	2.37%	-1.56%	-1.06%	-1.9%	-1.11%	-6.43%	2.88%	-4.08%
CN1CCN(CCCNc2nc3ccc(Oc4ccc(NC(=O)Nc5cc(C(F)(F)F)ccc5F)cc4)cc3[nH]2)CC1	2.12%	2.3%	1.94%	1.67%	1.26%	3.59%	3.57%	2.61%	3.55%	1.41%	0.74%	3.77%	2.58%	1.22%	1.06%	1.62%	2.65%	1.27%	8.65%	-3.01%
O=C(NCC1CC1)c1ccc(-c2cccc(C(=O)NC3CC3)c2)cc1	2.03%	3.01%	1.66%	2.89%	-1.8%	4.49%	5.3%	4.78%	3.31%	-2.14%	-6.13%	1.6%	3.71%	2.76%	1.58%	2.9%	2.97%	9.42%	6.07%	-1.35%
CCS(=O)(=O)c1ccc(OC)c(Nc2ncc(-c3cccc(-c4ccccc4F)c3)o2)c1	7.49%	-1.1%	-0.23%	1.27%	6.72%	-0.24%	0.6%	0.7%	-0.3%	0.48%	-0.27%	-2.19%	-0.96%	-1%	-0.6%	-0.65%	-0.27%	6.6%	2.9%	12.3%
CCc1cccc(CC)c1/C=C/c1cncc(C(=O)NC)c1	7.49%	2.63%	2.68%	3.66%	6.06%	5.37%	5.19%	5.6%	3.95%	-0.96%	-4.27%	6.83%	2.08%	2.1%	1.76%	2.61%	3.43%	8.04%	-1.06%	-5.49%
NC(=O)Cc1ccccc1Oc1nccc(-c2c(-c3ccc(F)cc3)ncn2C2CCNCC2)n1	6.68%	2.01%	2.53%	4.37%	6.95%	1.4%	3.79%	2.69%	4.24%	-0.95%	-1.77%	4.71%	7.55%	1.39%	1.36%	0.09%	3.36%	-1.8%	-2.81%	1.97%
CN(C)CCCNc1nccc(-c2c(-c3ccc(F)cc3)nn3cc(C(F)(F)F)ccc23)n1	10.6%	1.86%	2.52%	5.22%	7.76%	2.92%	4.75%	3.38%	3.61%	-0.11%	0.55%	-1.51%	-0.15%	1.45%	1.67%	1.76%	2.77%	0.97%	1.58%	2.33%
COc1cccc(/C=N/Nc2ncnc3c2cnn3-c2cccc(OC)c2)c1	10.8%	3.68%	2.66%	5.65%	10.9%	2.42%	3.52%	3.29%	3.95%	-3.41%	-1.93%	7.47%	6.13%	1.74%	1.26%	2.7%	4.34%	1.31%	-2.49%	-3.17%
COC(=O)Nc1nc2ccc(Sc3ccc(NC(=O)Nc4cc(C(F)(F)F)ccc4F)cc3)cc2[nH]1	7.12%	-0.42%	0.12%	0.07%	0.67%	2.61%	3.26%	2.16%	1.83%	1.18%	-1.61%	-1.15%	-1.32%	10.8%	0.18%	-0.08%	0.83%	6.86%	-2.02%	-4.57%
NC(=O)c1ccc(Oc2nccc(-c3c(-c4ccc(F)cc4)ncn3C3CCNCC3)n2)cc1	3.93%	4.51%	4.62%	6.11%	6.81%	4.07%	4.99%	8.2%	7.98%	-1.23%	2.28%	10%	11%	2.27%	2.2%	6.67%	9.21%	4.23%	0.82%	-4.02%
O=C(Nc1n[nH]c2nc(-c3ccc(O)cc3)c(Br)cc12)C1CC1	75.2%	7.68%	8.1%	26.4%	67.7%	5.36%	10.2%	6.31%	10.6%	4.96%	35%	7.71%	8.21%	2.36%	3.87%		6.07%	1.12%	8.52%	-0.4%
O=C1Nc2ccccc2/C1=C/Nc1ccc(-n2cncn2)cc1	65.8%	6.13%	6.15%	15.3%	56.5%	14.9%	54.4%	9.7%	35.7%	-0.63%	5.15%	6.65%	8.31%	1.82%	2.17%	5.31%	5.49%		-2.52%	-0.09%
CN(C)CCOc1ccc(-c2cc(-c3ccc4c(c3)CCC4=NO)c(-c3ccncc3)o2)cc1	17.3%	1.44%	2.23%	0.59%	12.5%	-0.36%	0.8%	-1.52%	1.19%	0.59%	3.69%	-4.98%	-1.45%	-1.68%	-2.82%	-1.69%	-1.63%	-8.32%	-0.63%	1.99%
COc1cc2ncn(-c3cc(OCc4ccccc4C(F)(F)F)c(C(C)=O)s3)c2cc1OC	8.16%	3.88%	3.7%	5%	8.55%	3.51%	3.86%	3.42%	7.42%	-0.47%	-1.77%	5.43%	4.68%	0.85%	1.29%	4.94%	2.41%	-1.43%	0.17%	-1.14%
